Source: PubChem BioAssay
TGFb SMAD3 inh = inhibitors of TGF-b signaling. HepG2 CAGA-GFP TGF-b/SMAD3 reporter, GFP fluorescence, 18 h; TGF-beta stimulated, 500 pg/mL final. 1.2% of 410,000 active. Potency, µM (titrated, usually from 46.1 µM), inactives show at the top dose activity, negative = inhibition, hits mostly inhibitors; further: on the % scale 0 is the no-effect control and ±100 the full control effect; nearly all actives have a fitted effect of over 65% in size
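HEPG2 CAGA-GFP cells (1000/well, DMEM with 1% FBS) were pre-incubated 2 h at 37 degrees C, given compound by pin tool, then stimulated with TGF-beta at 500 pg/mL final for 18 h before per-cell GFP fluorescence imaging.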
HT1080-NT tox = kills 2HG-producing HT-1080-NT fibrosarcoma cells | 1.6% of 360,000 active | Potency, µM (titrated, usually from 46.1 µM), inactives show at the highest dose activity, negative = less viability, actives largely listed as cytotoxic | AID 686970 | HT-1080-NT fibrosarcoma viability, CellTiter-Glo ATP luminescence, 48 h;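 further: NT is the 2HG producing partner of a matched IDH1 knockdown line; 0% = DMSO-treated cells and -100% = media-only wells without cells; nearly all actives have a fitted effect of over 55% in size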
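Viability by CellTiter-Glo luminescence after 48 h compound exposure at 37C of HT-1080-NT cells (750/well, RPMI, 5% FBS). % activity scaled between DMSO wells and medium-only wells, then curve-fitted and categorized by curve class.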
TDP1 cell noCPT = qHTS for Inhibitors of human tyrosyl-DNA phosphodiesterase 1 (TDP1): qHTS in cells in absence of CPT. DT40 Tdp1-/- hTDP1 cells, no CPT, ATP luminescence, 48 h. Potency, µM (top dose mostly 46.2 µM), without a hit: top-dose activity change, negative = growth inhibition, usual class: inhibitors. 15% of 420,000 active; further: on the % scale 0 is the no-effect control and ±100 the full control effect; nearly all actives have a fitted effect of over 55% in size
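Camptothecin absent (DMSO only). Human TDP1-complemented DT40 knockout cells, 400 cells/well, 37 °C for minimum 48 hr; ATP measured via CellTiter-Glo, 30 min dark incubation, luminescence.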
TDP1 cell CPT = DT40-hTDP1 cell growth loss with CPT | Potency, µM (titrated, usually from 46.2 µM), for inactives: at the top dose activity change, negative = growth inhibition, actives largely listed as inhibitors | 12% of 420,000 active | chicken DT40 Tdp1-/-;hTDP1 cells + 20 nM CPT, ATP luminescence, 48 h; further: on the % scale 0 is the no-effect control and ±100 the full control effect; nearly all actives have a fitted effect of over 55% in size
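Cell growth measured by CellTiter-Glo luminescence after a minimum 48 h, 37 C compound exposure with 20 nM CPT in Tdp1-knockout DT40 cells stably expressing hTDP1, seeded 400/well; qHTS titration format.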
HT1080 IDH1KD tx = kills HT-1080 cells with IDH1 knockdown; HT-1080 IDH1 knockdown viability, ATP luminescence, 48 h; Potency, µM (titrated, usually from 46.1 µM), for the others: top-dose activity, negative = toxicity, most hits filed as cytotoxic; 2% of 360,000 active; AID 686971;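 further: 0% = DMSO wells and -100% = cell-free medium wells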
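Knockdown cells (IDH1KD HT-1080) received compounds 2 h after plating at 750 cells/well and were kept 48 h at 37 °C in 5% FBS RPMI. A CellTiter-Glo luminescence read gave % activity for curve fitting.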
HepG2 viability = HepG2 cytotoxicity, counter-screen for TGF-b inhibitors. HepG2 CAGA-GFP viability, ATP luminescence, 18 h. Potency, µM (top dose mostly 46.1 µM), for the others: at the highest dose activity change, negative = cytotoxicity, usual class: cytotoxic. 0.76% of 410,000 active
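HepG2 CAGA-GFP cells (1000/well, DMEM with 1% FBS) received compound, then TGF-beta at 500 pg/mL final, and were incubated 18 hours at 37 degrees C. Viability was read by CellTiter-Glo luminescence. Media-only wells were set as complete cell-killing and DMSO as no toxicity.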
* hit, by the source's call; ? = inconclusive; · = not tested or not shown; [ ] = dose if it differs, or a comment. Hits are enriched below; roughly 17% of the tested compounds scored in any of these assays. The call rests on the fitted dose curve; in most records, active means well fitted curve in the direction sought with a large enough effect; inconclusive means small, poorly fitted or top-dose-only effect, or another doubt; inactive means no such curve, though single readings can be large; an effect the other way counts as inactive or inconclusive. Potency means the concentration at half of the fitted maximal effect.

SMILES	TGFb SMAD3 inh	HT1080-NT tox	TDP1 cell noCPT	TDP1 cell CPT	HT1080 IDH1KD tx	HepG2 viability
O=C(CNc1cccc2ccccc12)N/N=C/C(Br)=C/c1ccccc1	-17%	?	10µM*	12µM*	?	-31%
COc1cccc(CN(Cc2ccccc2F)S(=O)(=O)c2ccc(S(=O)(=O)NCc3ccccc3)cc2)c1	12%	-1%	?	?	1%	-1%
COc1ccc(C(=O)Nc2ccc(N3CCCC3)cc2)cc1Br	-5%	-9%	?	?	-10%	5%
O=C(c1ccc(S(=O)(=O)NCC2CCCO2)cc1)N1CCN(c2ccccc2F)CC1 (configuration not stated)	0%	0%	-11%	-10%	1%	-8%
O=C(CN1C(=O)NC2(CCCCCC2)C1=O)NCc1ccccc1	3%	5%	-20%	-36%	9%	-3%
Cc1ccc(C)c(Nc2c([N+](=O)[O-])c(=O)oc3ccccc23)c1	?	-24%	10µM*	23µM*	-26%	-7%
CCCCSCCCNC(=O)CCCN1C(=O)c2ccccc2Sc2ncccc21	-28%	-5%	16µM*	?	-5%	-53%
Cn1c(=O)c2c(nc(SCc3cccnc3)n2Cc2ccc(F)cc2)n(C)c1=O	5%	0%	23µM*	21µM*	9%	-7%
Cc1ccc(Nc2c(-c3cccc(Cl)c3)nc3cccc(C)n23)cc1	?	·	16µM*	?	·	-20%
CS(=O)(=O)N(Cc1ccccc1)c1ccc(C(=O)Nc2ccc(Cl)cc2)cc1	?	·	5.8µM*	?	·	-103%
COc1ccc(-c2nnc(SCc3csc(N)n3)n2C)cc1	7%	-4%	-7%	-15%	11%	10%
CC(C)(C)n1ncc2c(=O)n(CC(=O)Nc3ccccc3)cnc21	-48%	-1%	-28%	-27%	-3%	-3%
Cc1cc(C(=O)CSc2nc(N)cc(=O)[nH]2)c(C)n1CCc1ccc(F)cc1	5%	0%	12µM*	18µM*	26µM*	-41%
C(=C\c1c[nH]c2ccccc12)/c1nccc2ccccc12	?	·	?	?	·	11µM*
Cn1cc(-c2nc3cncnc3n(C3CC3)c2=O)c2ccccc21	·	·	4%	-5%	·	·
CSc1ccc(C2c3[nH]c4ccccc4c3CCN2C(=O)CCC2CCCC2)cc1 (configuration not stated)	-13%	·	?	?	·	-36%
COc1ccccc1N(CC(=O)N/N=C/c1ccc(C(=O)O)cc1)S(=O)(=O)c1ccc(C)cc1	5%	0%	-4%	4%	2%	20%
COc1ccc(CNS(=O)(=O)c2cc(OCC(N)=O)c(C)cc2Cl)cc1	-17%	0%	-5%	-6%	1%	8%
Cc1cscc1-c1nc(NCC2CC2)nc2ccsc12	4%	15%	?	?	-3%	-1%
COc1ccccc1NC(=O)c1c(NCc2ccc(OC)c(OC)c2OC)sc2c1CCCC2	?	·	?	?	·	-34%
S=C(NCC1(c2ccccc2)CCCC1)Nc1ccccc1	-23%	-8%	12µM*	21µM*	-9%	-28%
O=C(Nc1nnc([C@@H]2C[C@H](O)[C@@H](CO)O2)s1)Nc1ccccc1C(F)(F)F	-6%	0%	-15%	-8%	16%	0%
Cc1ccc(OCC(=O)c2c(O)c3ccccc3oc2=O)cc1C	5%	2%	15µM*	?	5%	3%
Cc1ccc(OCc2cc(C(=O)N(C)Cc3cnc4ccccn34)no2)cc1C	-15%	0%	12µM*	15µM*	-29%	-26%
CCc1nc2ccc(C(=O)N3CCN(S(=O)(=O)CC)CC3)cn2c1N(CC)C(=O)NCCc1ccccc1	2%	18%	-11%	-17%	10%	-1%
SMILES	TGFb SMAD3 inh	HT1080-NT tox	TDP1 cell noCPT	TDP1 cell CPT	HT1080 IDH1KD tx	HepG2 viability
COc1cc(NC(=O)C2CCCCC2)c(OC)cc1NC(=O)CN1CCCCC1	14%	-11%	16µM*	?	0%	-34%
COc1cc(C(=O)Nc2cccc(OCc3cc(=O)n4c(C)csc4n3)c2)cc(OC)c1OC	-21%	·	15µM*	21µM*	·	-9%
CCCCN(CC(=O)NCc1ccc(Cl)cc1)S(=O)(=O)c1ccc2c(c1)OCCO2	0%	7%	23µM*	?	3%	-28%
CCCn1c(SCc2nc(-c3ccccc3C)no2)nnc1-c1ccc(Cl)cc1	?	·	16µM*	13µM*	·	-25%
Cc1ccc(CN(CC(O)COc2cccc3[nH]cc(C)c23)C(C)(C)C)cc1 (configuration not stated)	?	?	?	21µM*	-17%	13µM*
Cc1cc(C)n2nc(SC(C)C(=O)N3CC(C)OC(C)C3)nc2n1 (configuration not stated)	-7%	0%	-4%	?	-4%	-3%
CCCCn1c(CNC(=O)C23CC4CC(CC(C4)C2)C3)nnc1SCC(=O)Nc1ccccc1	-24%	·	?	?	·	-2%
CCN(Cc1ccccc1)C(=O)c1cccc(S(=O)(=O)N2CCN(Cc3ccccc3)CC2)c1	-17%	-1%	26µM*	16µM*	-19%	-20%
CCC(=O)Nc1ccc(NC(=O)c2cc3ccccc3o2)c(OC)c1	8%	-4%	10µM*	?	-2%	-7%
Cc1nn(-c2ccccc2)c2[nH]c(=O)c(CNc3ccc(N4CCOCC4)cc3)cc12	2%	-24%	18µM*	18µM*	?	-32%
NC(Cc1ccc(Cl)cc1)c1csc(Nc2nccc(C(F)(F)F)n2)n1 (configuration not stated)	?	16µM*	?	?	23µM*	-105%
CCCn1c(SCc2nc(-c3ccc(OC)c(OC)c3)no2)nnc1-c1ccccc1	-26%	·	18µM*	?	·	-24%
CCN(CC)C(=O)c1sc2c(c1C)c(=O)n(Cc1ccccc1)c(=O)n2CC(=O)Nc1ccc(OC)cc1	0%	·	-19%	?	·	-2%
CCN=c1scc(-c2ccco2)n1/N=C/c1ccc(OC)c(O)c1	0%	13%	?	-21%	11%	-34%
COc1cccc(CN2C(=O)CCC2(C)C(=O)NCCc2ccc(OC)c(OC)c2)c1 (configuration not stated)	3%	14%	3%	-2%	12%	0%
